# Assay results as given in the supplement of paper PMC11417369.
# ± gives the standard deviation of the averaged measurements. Whole data set: some 25,000 sequences, median “ln(normalized median fluorescence intensity)” near 10, cut for the highest 2% near 12. What follows is part of a selection rich in the highest values, with near analogues and random picks from the rest.
# System: PfAP2-G AP2 domain (GST-tagged)
# Test: gcPBM binding intensity (ln(normalized median fluorescence intensity)); higher = stronger DNA binding
# Outline: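 Binding intensity values are the highest Masliner-normalised natural-log median intensity among replicate spots of either probe orientation. The binding step lasted 1 h in 1× PBS with 1% milk, 0.2 mg/ml BSA, 0.5% salmon testes DNA and 0.03% Triton X-100, using GST-tagged P. falciparum DNA-binding domains expressed in E. coli on an Agilent 4 × 180k array of primer-extended double-stranded 36-bp intergenic genomic probes plus negative controls. Alexa488 anti-GST antibody and a 488 nm scan detected bound protein.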
row,Sequence,gcPBM binding intensity (ln)
1,TGAGTTCAACAAAGACGTACAAAACCAAAAATATAA [XGTACX_site8931],11.6 ± 0.93
2,ACTATTTTAAAAATATGTACATACGTTGTAATTTAA [XGTACX_site7999],11.4 ± 0.83
3,TAATCTTTCGTACATGTACACACAGAAAAAAAAAAA [CACACA_site8798],11.8 ± 1.3
4,CTATTAATGTACTCTACACACATATAAGAGGACATT [CACACA_site471],11.6 ± 0.86
5,AAATTAAAATATAATACACACATAAAAAAAAAAAAA [CACACA_site4183],9.82 ± 0.38
6,GCTATATATTACAATCGTACAATATATATATATATA [XGTACX_site6730],10.8 ± 0.68
7,TCTTATGATGGAATGTTAAATATTACATTTTGTTTA [TGCATGCA_negctrl_site503],9.51 ± 0.22
8,GCTTCTTAATATCATACACACATAGATATATTTATA [CACACA_site5676],9.925 ± 0.078
9,ATATATATATATTTATGTACATATACATAATGTATA [XGTACX_site6387],11.2 ± 0.76
10,AGAAAAATTATTTTGCGTACATATTTACAATAAAAA [XGTACX_site2144],11.5 ± 0.75
11,TATATATATATATATACATGCATACATATACATACA [TGCATGCA_site897],10 ± 0.22
12,GTATGTATATTTATCTGTACATATTTATGTATTCTT [XGTACX_site2112],11.2 ± 0.64
13,AGTTATATGTACTACACACGTACACAAAATAAGATA [CACACA_site3719],11.6 ± 0.75
14,AATTTTATTTAATTTTTTTGGGAAATGATAAAATTT [CACACA_negctrl_site934],9.88 ± 0.2
15,TAAAATTTTGTTTGTTGTACTTATTTTCGTGTCAAC [XGTACX_site8277],11.6 ± 1
16,ATATATATATATATGTGTACACAACAAAATAAAAAA [XGTACX_site7378],11.7 ± 0.79
17,TTTATTTTGATTTAATGTACAAATAGTAAAACAAAA [XGTACX_site4789],10.9 ± 0.49
18,AGAAATTAATCGAAGTGTACATATAAACATACATAT [XGTACX_site5518],11.3 ± 0.69
19,ATACACATATGTTAATGTACACATATATAATATTTA [XGTACX_site163],11.3 ± 0.78
20,AGGACTAATATTTGAACACACATATAACATATACAT [CACACA_site7803],9.95 ± 0.085
21,CAAAAAATATATTTTTGTACTTATGTTTTTATTTTG [XGTACX_site5230],11.1 ± 0.76
22,CCTAAAAAAAAGAAATGATATACATATGTATATATA [GTGCAC_negctrl_site100],9.685 ± 0.064
23,AAAAATGTGCACACGCGTACACACAAAAAAAGAAAA [XGTACX_site4097],11.5 ± 0.79

row,Sequence,gcPBM binding intensity (ln)
1,TCATACATTTTCCTTGCACACATTTATAATTAATGT [CACACA_site614],10.5 ± 0.17
2,TTAAAAATGATTGAATGTACAGATTAATATAATTTT [XGTACX_site7394],10.7 ± 0.28
3,TTTCTTTTTAAATAGGTGCATATTTTTATAAATATA,10.1 ± 0.38
4,TCGGGAGGGGGGAAGCGTACATATATAAAATTATTA [XGTACX_site4683],11.7 ± 0.76
5,AATATATATTTGTGTACACATTATATATATATATAT [CACACA_site6103],11.9 ± 1.1
6,TAATAAATAAGACACACACACATATATATATATTAT [CACACA_site1389],10.01 ± 0.042
7,TTTTTTTTTTTTGAGTGTACTAAAATATTACCTTTT [XGTACX_site646],11.2 ± 0.99
8,ATATAAGAACAAAATTGTACATAAATATTTATATAA [XGTACX_site7404],10.8 ± 0.54
9,TAAAAATAATATATTTGTACATATGTGTATACATAA [XGTACX_site741],10.7 ± 0.38
10,GGATGATTAAGGGGGACACACGTTTATATATTTATA [CACACA_site4342],11.7 ± 0.9
11,CATACATATACTTTGTGTACATATATATATTATATA [XGTACX_site97],11.4 ± 0.78
12,TATATTTATTCCTGTTGTACTTTATATTATTTTTTT [XGTACX_site1415],11.3 ± 0.6
13,ACAAGATGATGGAAATGTACATAAAAAGAATCATAT [XGTACX_site8682],11.2 ± 0.63
14,ATAAAATAATTAATGGGTACATAATTAAATAAAGAG [XGTACX_site3309],11.3 ± 0.66
15,AAAAAAGAAAAAAGGACACACATAAATATACTCACG [CACACA_site2904],11.2 ± 0.91
16,AAGTACATACATAAAACACACACATATATATATATA [CACACA_site8541],10.5 ± 0.35
17,TACGTTTTAAAACACACACACAAAAAAAAAAAAAAA [CACACA_site3876],9.97 ± 0.64
18,ATATAATTACATTGATGTACACGAAATGATTAACAT [XGTACX_site5183],11.7 ± 1.1
19,AAGATAAAATTATGTAGTACAAAAAAAAATAAAAAA [XGTACX_site139],11.7 ± 0.91
20,AAAAAAAAAAAAAAAAGTACATATATATATTTATAT [XGTACX_site5893],11.7 ± 1
21,ATAACTTTATTTTCCTGTACACACATTTGACATATT [XGTACX_site7192],11.4 ± 0.73
22,TCATCATGTATGTACACACATACATATATTATGTAC [CACACA_site1386],11.7 ± 0.8
23,ATATAATATTACACAAGTACAAAAATTAATACTAAA [XGTACX_site482],11.1 ± 0.61

row,Sequence,gcPBM binding intensity (ln)
1,AAAAAAAAAAGAAAAAGTACATACATACATATATAT [XGTACX_site6405],11.3 ± 0.83
2,TATAAATAGAGGAAGCGTACATATATATATATATAT [XGTACX_site4993],11.3 ± 1
3,TATTGTATCCTTAATGCATGCACCAAATAAAAAAAG [TGCATGCA_site541],10.5 ± 0.54
4,TTTAAACCTTAATATTGTACGCAAAAAAAAAAAGAA [XGTACX_site3757],11.6 ± 1
5,ATAATAAATTCTACGCGTACAAAACCATGAACATTA [XGTACX_site7505],11.7 ± 1.1
6,TTCATTCAAATCCAAGCATGCTTTATTAAAAAATTA [TGCATGCA_site567],9.84 ± 0.26
7,TTGTTAATATATATATGTACTTATTTATTTATTTAT [XGTACX_site2274],11.4 ± 0.93
8,TATTTCTGATTATTTTGTACACATTATATATAATGC [XGTACX_site6990],11.2 ± 0.83
9,AAGGGGAAAAAAAAAAGTACACAAACATAGGATAAT [XGTACX_site377],11.7 ± 1
10,TATTCAAAGAAAAACTGTACGTGTAGCAAACGTCAT [XGTACX_site7713],11.5 ± 0.83
11,TATATTGCAAAAAGTACACACATAAATAAATACATA [CACACA_site6589],11.6 ± 1.1
12,TTAAGTATTTTACGTACACACTTATAAATGTACAGG [CACACA_site6012],11.7 ± 0.93
13,AAATATATATAAGCGTGTACACATTCTGAGTGTTGT [XGTACX_site1088],11.7 ± 1.1
14,TACATAAATACATACACACACATATAACCAATGTAG [CACACA_site5243],10.3 ± 0.11
15,TGGAATAATCCGCGTACACACATATATATATTAAGA [CACACA_site4253],11.6 ± 0.87
16,AAAAATATAATATAATGTACACATAAACAAAAAAAA [XGTACX_site3658],11.4 ± 0.84
17,AAAAAAAAAAAACATACACACATACATACATATATA [CACACA_site8222],9.86 ± 0.099
18,TTATATATTTATAAATGTACATATAATTTTTTTATA [XGTACX_site4696],11.1 ± 0.67
19,CACTTTTTTTAAATGTGTACGTATATGAAAATATCA [XGTACX_site4854],11.7 ± 1
20,TATATACAAATATGTACACACATTACAGATGTACAT [CACACA_site6586],11.8 ± 0.82
21,TAGGGTAGTTATAATTGTACTTTTCTCCAAAAAAAA [XGTACX_site7321],11.3 ± 0.81
22,ATTTTGTTATTATATATATATATATATATATATATA [XGTACX_negctrl_site590],9.89 ± 0.49
23,TATATTTTTTTTGTGCGTACATACCATTTTAATAAT [XGTACX_site2751],11.7 ± 0.8

row,Sequence,gcPBM binding intensity (ln)
1,CACAAAAGTAAGCACGCACACACAACATGAAATAAA [CACACA_site7938],10.4 ± 0.18
2,TATGTAACAAAAAAAAGTACACATATATATAGTGTA [XGTACX_site7772],11.6 ± 0.85
3,TACACAAACAGACACACACACACACGCGCACAAAAA [CACACA_site7192],10.6 ± 0.38
4,TTGTATTAAAATCAAGTGCATATAATTTAAGTTCAT [GTGCAC_site9495],10 ± 0.16
5,TTTAAATTTTTATATTGTACTTTATTTATTTATTTA [XGTACX_site869],11.2 ± 0.85
6,ATTTAAGTAGTACATACACACACATATACAAAAAGA [CACACA_site9317],11.7 ± 1.3
7,TAATATAATAGAAGTGTACACACATATTTATGGGTG [CACACA_site9023],11.6 ± 0.93
8,TCCTCGCGTAATACTTTTCAAATAAAAAAAATAAAA [TGCATGCA_negctrl_site403],10.5 ± 0.48
9,ATACGCACACATATATGTACATATTGTATATATATA [XGTACX_site3962],11.2 ± 0.71
10,AATAAAAAAAATAGCATACACACATATATACATATA [CACACA_site659],9.75 ± 0.028
11,TTTTTTTTGCGTACAGTGCAAATTTATTTACTATTC,11.7 ± 1.1
12,ATATATATATATAAATGTACATTGTGTGTTGTAAGA [XGTACX_site2434],10.8 ± 0.38
13,AATACATGAATATGTAGTACAGAAAAAAAAAATATA [XGTACX_site1945],11.7 ± 0.95
14,AAATGCGCCATGTGTACACATATATATATATATATA [CACACA_site4649],11.5 ± 0.88
15,AGATAAAAAAAGTACACACACACATATATTTATATA [CACACA_site7437],11.8 ± 1.2
16,TATAAGAATAAAAAGGGTACATAAAATAATAATATA [XGTACX_site2355],11.3 ± 0.73
17,CGCATGTATTTTGTGTGTACTAATTATAATCAACTT [XGTACX_site4709],11.4 ± 0.83
18,TGTGTTAATATATGAAGTACACAATACACACTAATT [XGTACX_site5469],11.4 ± 0.73
19,TTAATATTTTGATGTGTACACATTAAAATAGTTTTA [CACACA_site5712],11.8 ± 0.89
20,ATATATTATCAACTTACACACAGAAAAATATAATAA [CACACA_site293],9.975 ± 0.092
